About 83,000 compounds went through this panel and 20% of them were active in at least one assay; those are over-represented in the sample as a whole.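 Compound tested at a single concentration for 48 hours in 96-well plates; a percent growth value below 10 was scored as active.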 Values without a mark were called inactive. The source made the active and inactive calls.
Columns and labels:
Experiment in all cases: NCI-60 one-dose screen, 48 h (100 = growth as untreated, 0 = no growth, -100 = all killed)
[1] = system: SR leukemia; conditions: 10 µM unless noted
[2] = system: RPMI-8226 leukemia; conditions: 10 µM unless noted
[3] = system: OVCAR-8 ovarian; conditions: 10 µM unless noted
[4] = system: OVCAR-5 ovarian; conditions: 10 µM unless noted
[5] = system: OVCAR-4 ovarian; conditions: 10 µM unless noted
[6] = system: SK-OV-3 ovarian; conditions: 10 µM unless noted
[7] = system: IGROV1 ovarian; conditions: 10 µM unless noted
[8] = system: OVCAR-3 ovarian; conditions: 10 µM unless noted
[9] = system: NCI/ADR-RES ovarian; conditions: 10 µM unless noted
[10] = system: T-47D breast; conditions: 10 µM unless noted
[11] = system: BT-549 breast; conditions: 10 µM unless noted
[12] = system: MDA-MB-435 melanoma; conditions: 10 µM unless noted
[13] = system: SW-620 colon; conditions: 10 µM unless noted
[14] = system: MCF7 breast; conditions: 10 µM unless noted
[15] = system: HCT-116 colon; conditions: 10 µM unless noted
[16] = system: HCC-2998 colon; conditions: 10 µM
[17] = system: KM12 colon; conditions: 10 µM unless noted

| Structure (SMILES) | growth [1] | growth [2] | growth [3] | growth [4] | growth [5] | growth [6] | growth [7] | growth [8] | growth [9] | growth [10] | growth [11] | growth [12] | growth [13] | growth [14] | growth [15] | growth [16] | growth [17] |
| --- | --- | --- | --- | --- | --- | --- | --- | --- | --- | --- | --- | --- | --- | --- | --- | --- | --- |
| C#Cc1cccc(Nc2ncnc3cc(OCCOC)c(OCCOC)cc23)c1 | 51.3% | 70.1% | 40.4% | 48.4% | 54.3% | -21.9% (active) | 8.02% (active) | 64.2% | 56.9% | 30.9% | 68.6% | 74.7% | 74.6% | 88.3% | 54.1% | 94.8% | 77.8% |
| CN1CCN(c2ccc(C(=O)Nc3n[nH]c4ccc(Cc5cc(F)cc(F)c5)cc34)c(NC3CCOCC3)c2)CC1 | -28.6% (active) | -29.6% (active) | 22.6% | 1.41% (active) | -6.27% (active) | 20.1% | -46.1% (active) | 32.8% | 10.8% | -65.6% (active) | 10.6% | -86.5% (active) | -79.2% (active) | -72% (active) | -95.5% (active) | -81.3% (active) | -72.5% (active) |
| COC(=O)C1=C(C(=O)OC)C23C=C(C)C1C2=C(C)C1(CC1)[C@@](C)(O)C3=O (stereo partly drawn) | 66.6% | 92.3% | 12.7% | -3.58% (active) | 1.65% (active) | -21.6% (active) | 3.08% (active) | -2.36% (active) | -3.49% (active) | -3.03% (active) | -35.7% (active) | -18.2% (active) | 78.1% | 11.3% | 5.3% (active) | -22.1% (active) | 29.6% |
| Cn1ncc(Cl)c1-c1cc(C(=O)N[C@H](CN)Cc2cccc(F)c2)sc1Cl | -29.6% (active) | -10.3% (active) | 15.5% | 35.3% | 35.6% | -12.8% (active) | -21.5% (active) | 31% | 28.6% | -24.7% (active) | -4.28% (active) | 4.34% (active) | 39.8% | -11.7% (active) | 12.8% | -78.2% (active) | 1.36% (active) |
| Cc1ccc(Nc2nccc(N(C)c3ccc4c(C)n(C)nc4c3)n2)cc1S(N)(=O)=O | 18% | 20.8% | 20.4% | 9.38% (active) | 31.3% | -1.9% (active) | 3.2% (active) | 39.9% | 48.5% | 4.07% (active) | 25.8% | 19.3% | 19.3% | 32.3% | 3.7% (active) | -5.85% (active) | 15% |
| COC(=O)[C@]12CC[C@@H](C)[C@H](C)[C@@H]1C1=CC[C@@H]3[C@@]4(C)C(C=O)=C[C@@](C)(COS(C)(=O)=O)C4=CC[C@@]3(C)[C@]1(C)CC2 | -15.6% (active) | -4.75% (active) | -12% (active) | -35.9% (active) | -61.1% (active) | 17.1% | -24.1% (active) | -85.7% (active) | -25.4% (active) | -10.6% (active) | -43.5% (active) | -73.8% (active) | -85.2% (active) | -16.8% (active) | -81.2% (active) | -83.5% (active) | -73% (active) |
| COc1cc2ncnc(Nc3ccc(F)c(Cl)c3)c2cc1NC(=O)/C=C/CN1CCCCC1 | -14.5% (active) | -31.2% (active) | -38.2% (active) | -22% (active) | -57.5% (active) | -93.5% (active) | -47.7% (active) | -83.2% (active) | -55% (active) | -63% (active) | -32.4% (active) | -95.3% (active) | -78.4% (active) | -53.7% (active) | -78.5% (active) | -88% (active) | -83.8% (active) |
| C=C1CC[C@@H]2[C@](C)(COC(C)=O)[C@H](OC(C)=O)CC[C@@]2(C)[C@@H]1C/C=C1/C(=O)OC[C@H]1OC(C)=O | 5.73% (active) | 14.1% | 27.1% | 53.7% | 66.5% | 101% | 103% | -21.3% (active) | 25% | 42.8% | 27.4% | 33.1% | -21.9% (active) | 22.9% | -37.3% (active) | 67.3% | 52.8% |
| O=C1C=CC2(NN=C(c3ccccc3)N2c2ccc(Cl)cc2)c2cccc(O)c21 (stereo not drawn) | 36.8% | 64% | 43.4% | 47.6% | 43.3% | 102% | 66.7% | 13.5% | 45.1% | 87.2% | 33.5% | -91.5% (active) | 52.5% | 45.4% | 26.1% | 64.4% | 58.6% |

Source: PubChem BioAssay (NCI)
